From PubChem BioAssay come the findings set out here.

Active and inactive are the calls of the source. Unless noted, how the calls were made is not given here.

Test [1] in a line: resazurin metabolic signal in HepG2 cells – cell-based, resazurin fluorescence, 24 h, PK04 Diversity Set, profiling panel (AID 1172). The conditions noted are these: HepG2 viability, higher = more signal. (In general: Alamar Blue is a resazurin reagent that responds to reducing activity.)
A short description of test [2]: budding yeast growth changes without added modifier – OD600, strain BY4716, 24 h, basal condition, primary screen (AID 1173). The conditions noted are these: S. cerevisiae BY4716 growth, OD600, 24 h; higher = more signal, called active from +8 up or from −8 down.
Test [3] in a line: viability profiling in MM1S myeloma cells – cell-based, resazurin fluorescence, basal, 24 h, PK04 Diversity Set, profiling panel (AID 1174). The conditions noted are these: higher = more signal, called active from +8 up or from −8 down.
Test [4] has as its target Dihydroorotate dehydrogenase (quinone), mitochondrial (Plasmodium falciparum (isolate 3D7)) (UniProt Q08210). Nature of the test: inhibition of P. falciparum DHODH – biochemical, C-terminal His tag, absorbance 600 nm, primary screen (AID 1175).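 Further: recombinant parasite enzyme with a five histidine tag at its C terminus.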 Conditions: PfDHODH enzyme, DCIP absorbance 600 nm; higher = more signal, called active from +8 up or from −8 down.
Test [5] is described as follows: inhibition of PAO1 biofilm formation – strain PAO1, LB-PBS medium, absorbance 600 nm, primary screen (AID 1176). Conditions: P. aeruginosa PAO1 growth/biofilm, A600, 12 h; higher = more signal.
Test [6] in a line: growth modulation of vineyard yeast isolate – strain RM11-1a, OD600, basal, 24 h, primary screen (AID 1177).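 Further: cultures grown under basal conditions with no added stressor.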 The conditions noted are these: S. cerevisiae RM11-1a growth, OD600, 24 h; higher = more signal, called active from +8 up or from −8 down.
Test [7] in a line: growth of efflux-deficient E. coli DRC39 – strain DRC39, OD650, 24 h, E. coli filamentation inducers, primary screen (AID 1178).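 Further: growth measured as culture turbidity by optical density at 650 nm.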 Conditions: E. coli DRC39 acrAB, higher = more signal, called active from +8 up or from −8 down.
Test [8] is described as follows: growth of efflux-deficient E. coli DRC39 – strain DRC39, OD650, 48 h, E. coli filamentation inducers, primary screen (AID 1179).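 Further: screen aims at cell division blockers that make cells filament.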 Conditions: E. coli DRC39 delta-acrAB growth, higher = more signal, called active from +8 up or from −8 down.
Test [9] is described as follows: viability profiling in RPMI8226 myeloma cells – cell-based, resazurin fluorescence, basal, 24 h, PK04 Diversity Set, profiling panel (AID 1180).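 Further: RPMI8826 multiple myeloma cell line at 5000 cells per well.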 The conditions noted are these: higher = more signal.
In test [10] the target is E3 ubiquitin-protein ligase XIAP (Homo sapiens) (UniProt P98170). Nature of the test: small molecules binding XIAP protein – biophysical, small-molecule microarray, fluorescence 635 nm, primary screen (AID 1181).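 Further: score merges 667 nm emission and signal to noise over triplicate slides.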 The conditions noted are these: higher = more signal.
Test [11] deals with XIP peptide (Xip251-270) binding. Put plainly: XIP fragment 251-270 binding compounds – biochemical, small-molecule microarray, fluorescence 635/667 nm, 0.1 µg/mL protein, primary screen (AID 1182). Conditions: fluorescent protein binding, 635 nm, higher = more signal, called active from +8 up or from −8 down.
The next test concerns XIP peptide (Xip251-270). Put plainly: compounds binding XIP fragment 251-270 – biochemical, small-molecule microarray, fluorescence 635/667 nm, 0.5 µg/mL protein, primary screen (AID 1183). The conditions noted are these: fluorescence 635 nm, higher = more signal.
Test [12] is described as follows: blood-stage malaria parasite viability loss – strain 3D7, DAPI fluorescence, 100 nL, primary screen (AID 1184).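 Further: parasites grown inside human red blood cells in medium with human serum.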 The conditions noted are these: P. falciparum 3D7 growth, 3 d, higher = more signal.
Test [13] deals with Homeobox protein Hox-A13 (Mus musculus) (UniProt Q62424). Nature of the test: disruptors of Hoxa13 oligonucleotide interaction – biochemical, fluorescence polarization, labeled oligonucleotide, primary screen (AID 1185). The conditions noted are these: Hoxa13:DNA binding, 15 min, higher = more signal, called active from +8 up or from −8 down. For orientation: In fluorescence polarisation assays a small probe gives low polarisation when free and higher when bound to something large.

Test [14] in a line: blockers of DNA damage checkpoint Chk1 activation – imaging, HeLa, hydroxyurea, phospho-Chk1 antibody, percent positive cells, primary screen (AID 1186). The conditions noted are these: hydroxyurea-induced phospho-Chk1 immunofluorescence imaging, higher = more signal.
A short description of test [15]: blockers of DNA damage checkpoint Chk1 activation – imaging, HeLa, hydroxyurea, phospho-Chk1 nuclear intensity, primary screen (AID 1187). Conditions: hydroxyurea-induced phospho-Chk1 immunofluorescence imaging, higher = more signal.

Sequence of Homeobox protein Hox-A13 (Mus musculus) (Q62424 whole entry, looked up): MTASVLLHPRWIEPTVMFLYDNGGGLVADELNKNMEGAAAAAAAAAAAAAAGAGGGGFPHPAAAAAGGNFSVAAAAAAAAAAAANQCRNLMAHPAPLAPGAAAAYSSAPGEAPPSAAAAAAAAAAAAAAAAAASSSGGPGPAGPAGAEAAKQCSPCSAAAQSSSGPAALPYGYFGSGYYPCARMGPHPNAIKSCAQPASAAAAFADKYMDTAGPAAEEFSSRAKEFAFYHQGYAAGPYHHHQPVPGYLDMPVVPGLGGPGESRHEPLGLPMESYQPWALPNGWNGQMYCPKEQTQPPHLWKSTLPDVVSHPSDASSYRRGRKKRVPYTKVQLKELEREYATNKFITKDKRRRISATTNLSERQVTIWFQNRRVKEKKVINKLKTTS
Sequence of E3 ubiquitin-protein ligase XIAP (Homo sapiens) (P98170 whole entry, looked up, the tested form may be a part): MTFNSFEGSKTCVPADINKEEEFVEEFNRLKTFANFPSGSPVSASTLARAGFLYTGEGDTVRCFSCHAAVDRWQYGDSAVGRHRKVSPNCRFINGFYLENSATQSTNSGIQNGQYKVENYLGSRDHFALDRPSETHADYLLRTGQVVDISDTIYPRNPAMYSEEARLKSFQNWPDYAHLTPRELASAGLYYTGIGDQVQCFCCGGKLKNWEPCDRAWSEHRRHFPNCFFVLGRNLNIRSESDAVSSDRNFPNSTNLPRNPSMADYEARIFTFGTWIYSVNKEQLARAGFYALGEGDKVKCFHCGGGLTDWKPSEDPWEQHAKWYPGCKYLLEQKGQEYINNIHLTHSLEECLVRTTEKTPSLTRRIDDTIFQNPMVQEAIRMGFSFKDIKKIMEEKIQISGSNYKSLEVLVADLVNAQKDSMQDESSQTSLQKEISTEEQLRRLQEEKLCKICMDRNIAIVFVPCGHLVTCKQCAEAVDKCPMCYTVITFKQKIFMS
Sequence of Dihydroorotate dehydrogenase (quinone), mitochondrial (Plasmodium falciparum (isolate 3D7)) (Q08210 whole entry, looked up): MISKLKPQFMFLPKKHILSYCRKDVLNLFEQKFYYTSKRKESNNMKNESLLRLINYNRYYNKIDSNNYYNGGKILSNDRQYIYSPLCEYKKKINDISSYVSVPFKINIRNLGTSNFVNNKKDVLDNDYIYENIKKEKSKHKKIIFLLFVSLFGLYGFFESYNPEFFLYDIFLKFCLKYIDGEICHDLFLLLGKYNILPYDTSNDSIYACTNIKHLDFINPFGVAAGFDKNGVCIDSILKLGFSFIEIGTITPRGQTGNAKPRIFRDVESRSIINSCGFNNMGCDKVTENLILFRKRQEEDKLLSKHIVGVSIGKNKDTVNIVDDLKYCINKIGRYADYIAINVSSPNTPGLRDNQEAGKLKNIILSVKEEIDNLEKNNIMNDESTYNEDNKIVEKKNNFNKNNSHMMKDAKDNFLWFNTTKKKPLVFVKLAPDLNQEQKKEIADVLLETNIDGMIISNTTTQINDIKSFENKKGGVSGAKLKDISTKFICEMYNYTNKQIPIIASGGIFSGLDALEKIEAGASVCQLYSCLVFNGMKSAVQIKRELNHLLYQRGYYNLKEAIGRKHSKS

For the compound `CCOC(=O)C[C@H]1[C@H](OC(=O)c2ccc(-c3ccccc3)cc2)[C@@H](NC(=O)c2ccc3ccccc3n2)c2cc(OCCCO)ccc2N1C(=O)c1ccccc1`, the z-score in test [1] is -0.576; in test [2], 1.11 (inactive); in test [3], -0.421 (inactive); in [5] it was -0.37 (inactive); in test [6], 0.97 (inactive); in test [7], 0.353 (inactive). The z-score was 0.287 (inactive) in [8]; -0.193 in [9]; -1.1 in test [12]; -2.05 (inactive) in test [13]; 0.188 (inactive) in [14]; 0.16 (inactive) in test [15]. Moreover, the composite z-score was 0.421 (inactive) in [4], -0.286 in test [10], -0.0549 (inactive) in [11] and 0.266 with XIP peptide (Xip251-270).
Turning to `C#CCNC(=O)[C@H](Cc1ccccc1)NC(=O)[C@@H](N=[N+]=[N-])C(C)C`, the z-score was 0.664 in [1]; -1.19 (inactive) in test [2]; 0.633 (inactive) in [3]; -0.24 (inactive) in test [5]; -0.597 (inactive) in test [6]; 0.713 (inactive) in test [7]. Besides, the z-score in test [8] was 0.626 (inactive); in test [9] it was 0.816; in test [12] it was -0.765; in test [13], -0.747 (inactive); in test [14], 0.744 (inactive); in test [15], 0.815 (inactive). The composite z-score in test [4] is -0.635 (inactive); in test [10] it was 0.117; in [11], 0.056 (inactive); in the test on XIP peptide (Xip251-270), 0.262.
As for `CO[C@H]1O[C@H](CO)[C@@H](OC(=O)Nc2ccc(C(F)(F)F)cc2)[C@H](OC(=O)Nc2ccc3c(c2)OCO3)[C@H]1OC(=O)Nc1ccc2c(c1)OCO2`, the z-score in test [1] is -1.9; in test [2] it was 0.634 (inactive); in [3], -3.06 (inactive); in test [5], 0.854 (inactive); in test [6] it was 1.37 (inactive); in [7], 0.436 (inactive). The z-score is -0.553 (inactive) in test [8]; -3.35 in [9]; -1.76 in [12]; -3.94 (inactive) in test [13]; -0.318 (inactive) in [14]; -0.559 (inactive) in [15]. Further, the composite z-score in test [4] was -0.605 (inactive); in test [10], -0.289; in test [11] it was 1.22 (inactive); in the test with XIP peptide (Xip251-270), 0.898.
With `CCCN1C(=O)[C@]2(Cc3ccccc3)N=C(c3ccc(OCCCO)cc3)O[C@@H]2c2ccccc21`, the z-score in test [1] is 0.734; in test [2], -1.94 (inactive); in test [3] it was -0.753 (inactive); in test [5] it was -0.0963 (inactive); in test [6] it was 0.931 (inactive); in [7], 0.94 (inactive). Further, the z-score was 0.718 (inactive) in [8]; -1.13 in test [9]; -2.26 in [12]; -4.81 (inactive) in test [13]; -0.143 (inactive) in [14]; 0.231 (inactive) in test [15]. Besides, the composite z-score in test [4] was -0.42 (inactive); in test [10], 0.108; in test [11], -0.116 (inactive); with XIP peptide (Xip251-270) it was 0.594.
Regarding `O=C1C[C@]2(c3ccc([N+](=O)[O-])cc3)C(=O)N(Cc3ccccc3)c3cc(CO)ccc3[C@H]2N1CC12CC3CC(CC(C3)C1)C2`, the z-score in [1] was -0.566; in [2] it was -0.0685 (inactive); in test [3], -0.434 (inactive); in test [5], 0.848 (inactive); in test [6] it was -0.268 (inactive); in [7], -0.22 (inactive). Further, the z-score is 0.0276 (inactive) in test [8]; -0.717 in [9]; -0.734 in test [12]; -1.07 (inactive) in test [13]; 0.0585 (inactive) in [14]; -0.785 (inactive) in test [15]. Besides, the composite z-score is -3.36 (inactive) in [4], -0.133 in test [10], 0.0547 (inactive) in test [11] and -1.46 in the test with XIP peptide (Xip251-270).
As to `CCOc1cc(C(O)C2C=CC3C(=O)N(C4CCCCC4)C(=O)C3N2Nc2ccc(OC)cc2)ccc1O` (centres undefined), the z-score in test [1] was 0.182; in test [2], 0.0779 (inactive); in test [3], 0.312 (inactive); in test [5] it was 0.698 (inactive); in test [6] it was 0.0701 (inactive); in test [7], 0.231 (inactive). Further, the z-score in test [8] was 1.13 (inactive); in test [9], 0.753; in test [12], -0.165; in test [13], -3.99 (inactive); in test [14] it was -0.509 (inactive); in test [15], -0.813 (inactive). For the same compound, the composite z-score in test [4] is -0.665 (inactive); in [10] it was 0.169; in [11], 0.0699 (inactive); in the test with XIP peptide (Xip251-270), 0.486.
As for `C=CC[C@H](OC(=O)Nc1ccc(OC)cc1)c1ccc(O)c2ccccc12`, the z-score in test [1] was -0.878; in test [2], -16.7 (active); in test [3], -6.07 (inactive); in test [5], 1.82 (inactive); in [6], -20 (active); in test [7], 0.852 (inactive). For the same compound, the z-score in [8] was 0.148 (inactive); in [9], -4.15; in test [12] it was -1.36; in [13], -0.0657 (inactive); in test [14], 0.936 (inactive); in test [15], 0.821 (inactive). The composite z-score in test [4] is -7.13 (inactive); in [10], -0.0872; in test [11], -0.104 (inactive); with XIP peptide (Xip251-270) it was 0.616.
`O=C(NC1CC1)[C@@H]1c2ccccc2C(=O)N(Cc2ccccc2)[C@H]1c1ccc(CO)cc1`: the z-score in test [1] was 0.0991; in test [2], 0.172 (inactive); in test [3], -0.556 (inactive); in test [5] it was -0.149 (inactive); in test [6] it was 0.0831 (inactive); in test [7], 0.693 (inactive). Also, the z-score was 1.58 (inactive) in [8]; 0.904 in test [9]; -1.55 in test [12]; -2.86 (inactive) in test [13]; -0.556 (inactive) in test [14]; -0.679 (inactive) in test [15]. Besides, the composite z-score in [4] was -0.0098 (inactive); in test [10] it was 0.159; in test [11], 1.38 (inactive); in the test on XIP peptide (Xip251-270) it was 0.752.
In the case of `COc1ccc(NN2C(C(O)c3ccccn3)C=CC3C(=O)N(C4CCCCC4)C(=O)C32)cc1` (centres undefined), the z-score in test [1] was 1.64; in test [2], -0.774 (inactive); in test [3], 0.583 (inactive); in [5], 0.574 (inactive); in [6], 0.219 (inactive); in test [7] it was -0.416 (inactive). Besides, the z-score in test [8] is 0.824 (inactive); in [9] it was 0.974; in [12], -0.408; in test [13] it was -4.39 (inactive); in test [14], -0.773 (inactive); in test [15], -0.488 (inactive). In addition, the composite z-score in [4] is 1.25 (inactive); in test [10], -0.308; in test [11] it was -0.136 (inactive); in the test with XIP peptide (Xip251-270), 0.913.
